# Measured values: paper doi:10.1101/2025.02.07.636106
# How the values were obtained:
# [1] = biological target: AP-1 complex subunit sigma-1A (UniProt P61966); test: cross-linking mass spectrometry
# [2] = biological target: AP-1 complex subunit mu-1 (UniProt Q9BXS5); test: co-fractionation; cross-linking mass spectrometry
# [3] = biological target: Elongation factor 1-alpha 1 (UniProt P68104); test: cross-linking mass spectrometry
# [4] = biological target: Histone deacetylase 2 (UniProt Q92769); test: cross-link between two proteins; cross-linking mass spectrometry
# [5] = biological target: Peregrin (UniProt P55201); test: as above
# [6] = biological target: Abl interactor 1 (UniProt Q8IZP0); test: co-fractionation; cross-linking mass spectrometry
# [7] = biological target: Dolichyl-diphosphooligosaccharide--protein glycosyltransferase subunit DAD1 (UniProt P61803); test: co-fractionation; cross-linking mass spectrometry
# [8] = biological target: 26S proteasome non-ATPase regulatory subunit 7 (UniProt P51665); test: cross-link between two proteins; cross-linking mass spectrometry
# [9] = biological target: 26S proteasome regulatory subunit 10B (UniProt P62333); test: as above
# [10] = biological target: Activity-dependent neuroprotector homeobox protein (UniProt Q9H2P0); test: as above
# [11] = biological target: B-cell receptor-associated protein 29 (UniProt Q9UHQ4); test: as above
# [12] = biological target: BTB/POZ domain-containing protein 7 (UniProt Q9P203); test: as above
# [13] = biological target: Cytochrome b-c1 complex subunit Rieske, mitochondrial (UniProt P47985); test: as above
# [14] = biological target: Elongin-A (UniProt Q14241); test: as above
# [15] = biological target: Endoplasmic reticulum chaperone BiP (UniProt P11021); test: as above
substance,measurement,setting,value
"AP-1 complex subunit gamma-1, O43747",listed as a hit,[1],yes
same,listed as a hit,[2],yes
"Heat shock protein HSP 90-beta, P08238",listed as a hit,[3],yes
same,listed as a hit,[4],yes
same,listed as a hit,[5],yes
"AP-1 complex subunit sigma-1A, P61966",listed as a hit,[2],yes
"Cytoplasmic FMR1-interacting protein 1, Q7L576",listed as a hit,[6],yes
"Dolichyl-diphosphooligosaccharide--protein glycosyltransferase subunit 2, P04844",listed as a hit,[7],yes
"Dolichyl-diphosphooligosaccharide--protein glycosyltransferase subunit 1, P04843",listed as a hit,[7],yes
"26S proteasome non-ATPase regulatory subunit 12, O00232",listed as a hit,[8],yes
"Proteasome subunit alpha type-3, P25788",listed as a hit,[9],yes
"ATP-dependent chromatin remodeler CHD4, Q14839",listed as a hit,[10],yes
"Leucine-rich repeat-containing protein 59, Q96AG4",listed as a hit,[11],yes
"Secretory carrier-associated membrane protein 3, O14828",listed as a hit,[12],yes
"Putative cytochrome b-c1 complex subunit Rieske-like protein 1, P0C7P4",listed as a hit,[13],yes
"ATP synthase peripheral stalk subunit OSCP, mitochondrial, P48047",listed as a hit,[14],yes
"DNA/RNA-binding protein KIN17, O60870",listed as a hit,[15],yes
